Screens deposited in PubChem by several laboratories.
Rows were chosen to be rich in hits. Some 0.97% of all compounds tested hit in one or more screens of this group.
NOD2-RIPK2 inh: inhibitors of human NOD2-RIPK2 interaction; O43353; CHO BLA complementation NOD2-RIPK2, CCF4 ratio; inhibition, % at 4.98 µM; actives 0.38% (n = 360,000); AID 624267; in the data active means inhibition above about 21%
Beta2AR agonist: human beta-2 adrenergic receptor agonism by FAP. P07550. Am2.2-beta2AR cells, FAP receptor internalization, flow cytometry. response, % (test concentration not listed). actives 0.43% (n = 340,000). AID 504454;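 active means response above a set limit, near 3 SD of response in nonfluorescent compounds, cut at about 42% in these data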
NTR1 agonist: NTR1 (human) agonism | P30989 | NTR1-U2OS beta-arrestin-GFP spot imaging, agonist mode | activation, % at 20 µM | actives 0.17% (n = 330,000);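 active means activation at or above 40% of the spot to cytoplasm intensity ratio, with at least 20 cells analyzed; inconclusive means wells under 20 cells, flagged as cytotoxic or low count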
TLR4-MyD88 BLA: TLR4-MyD88 interaction inhibition in cells; AID 861; actives 0.18% (n = 200,000); HeLa CL3-4 TLR4/MyD88 BLA complementation, FRET ratio; O00206+Q99836; inhibition, % at 8.4 µM; in the data active means inhibition above about 25%
Bfl-1 A1 inh: inhibitors of the anti-apoptotic protein A1, read as caspase activation; MEF A1-2A-BIM cells, Caspase-Glo 3/7 luminescence, 3 h; percent of clofoctol response, vehicle zero; caspase activation, % (no concentration beside the values); actives 0.066% (n = 330,000); AID 2462;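 active means over half of replicate activation scores above 10%, or exactly half above 10 with the replicate mean above 10; inconclusive means replicate mean below 10 yet half the replicates above 10; inactive means over half of replicates below 10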
TLR9-MyD88 block: inhibitors of human TLR9-MyD88 binding | CHO BLA complementation TLR9-MyD88, CCF4 FRET ratio | Q9NR96+Q99836 | actives 0.21% (n = 340,000) | inhibition, % at 4.98 µM;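 active means inhibition above the mean over all tested compounds plus 3 SD, cut at about 21% in these data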
NTR1 ag conf: confirmation of agonists of human NTR1; activation, % at 20 µM; AID 504550; actives 38% (n = 480); shares compounds with NTR1 agonist; NTR1-U2OS beta-arrestin-GFP translocation imaging;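 active means mean activation at 20 µM of at least 40%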
Large screens that a line does not name were inactive (follow-up assays come after a bar, where shown).

O=C(/C(=C/c1ccc(Cl)cc1)c1nc2ccccc2[nH]1)c1cccs1	Beta2AR agonist 62, NTR1 agonist 54 | NTR1 ag conf 62
Cc1c(-c2ccccc2)sc(Br)c1C(=O)N1CCOCC1	none
O=C(CNC(=S)N(Cc1ccccc1)Cc1cccnc1)NCCc1ccccc1	none
O=C1OC2(c3ccccc31)c1cc(I)c(O)c(I)c1Oc1c2cc(I)c(O)c1I	none (no result: NOD2-RIPK2 inh, Beta2AR agonist, TLR4-MyD88 BLA, TLR9-MyD88 block)
O=C(CSCc1cccc(CSCC(=O)Nc2ccc3ccccc3c2)n1)Nc1ccc2ccccc2c1	none
CCN1C(=O)c2cccc3c(S(=O)(=O)N4CCCC4C(=O)O)ccc1c23 (stereo not given)	none (no result: TLR4-MyD88 BLA)
O=C(/C=C/c1cccc(Cl)c1)c1nc2ccccc2[nH]1	NTR1 agonist 42 | NTR1 ag conf 72
Cc1cc(OCC(=O)c2ccc(C(F)(F)F)cc2)n2cnnc2n1	none (no result: TLR4-MyD88 BLA)
CN(C(=O)COc1ccccc1C(=O)NCCOc1ccccc1)c1ccccc1	NTR1 agonist 107 | NTR1 ag conf 63
Nc1ccccc1C#CC(=O)c1ccccc1	Beta2AR agonist 44, NTR1 agonist 71 (no result: TLR4-MyD88 BLA) | NTR1 ag conf 83
NS(=O)(=O)c1ccc(N2N=C(c3ccc(Br)cc3)CC2c2ccc(F)cc2)cc1 (stereo not given)	NTR1 agonist 42 | NTR1 ag conf 42
COc1ccc(CC(=O)NCc2nnc(SCCOc3ccccc3)n2C)cc1	none
CCc1ccc(S(=O)(=O)/N=C2\C=C(Nc3ccc(O)cc3)C(=O)c3ccccc32)cc1	Beta2AR agonist 45, NTR1 agonist 45 (no result: TLR4-MyD88 BLA) | NTR1 ag conf inactive
CCCn1c(=O)[nH]c(=O)c2c1nc(-c1ccc(OC(F)F)c(OC)c1)n2CCOC	none
CCOc1c(OC(C)=O)ccc(/C=C/c2ccc3cccc(OC)c3n2)c1[N+](=O)[O-]	NTR1 agonist 42 | NTR1 ag conf inactive
O=C(OCc1ccc(COC(=O)c2ccc(O)cc2)cc1)c1ccc(O)cc1	NTR1 agonist 46 (no result: TLR4-MyD88 BLA) | NTR1 ag conf inactive
O=C(COC(=O)c1cccc(OC(F)F)c1)NC1CCCC1	none (no result: TLR4-MyD88 BLA)
O=C(CSc1ccc(Cl)cc1)Nc1cc(-c2nc3ncccc3o2)ccc1Cl	none (no result: NOD2-RIPK2 inh, Beta2AR agonist, TLR9-MyD88 block)
O=C(CSc1ccc(Cl)cc1)Nc1cccc(-c2nc3ncccc3o2)c1	NTR1 agonist 52 | NTR1 ag conf inactive
Oc1ccc(/C=N/Nc2nc(N3CCCCCC3)nc(N3CCCCCC3)n2)c(O)c1	NTR1 agonist 44, Bfl-1 A1 inh inconclusive | NTR1 ag conf inactive
CC1CCN(CCCNC(=O)c2ccc3c(=O)n(Cc4ccc(Cl)cc4)c(=S)[nH]c3c2)CC1	NTR1 agonist 52 | NTR1 ag conf 57
Cc1nnc(NC(=O)CSc2nnc(CNC(=O)c3ccccc3)n2-c2ccccc2)s1	none
COc1ccc(C(=O)NNC(=O)c2ccccn2)cc1	none
CC(=O)C1=C(C)NC(SCSc2ccccc2)=C(C#N)C1c1cccnc1 (stereo not given)	none (no result: NOD2-RIPK2 inh, Beta2AR agonist, TLR9-MyD88 block)
COC(=O)C1=C(C)N(Cc2ccccc2)C(=NCc2ccccc2)N[C@H]1c1cccc(F)c1	none (no result: TLR4-MyD88 BLA)
Cc1c(C)c2ccc(O)c(CN3CCN(C)CC3)c2oc1=O	none (no result: TLR4-MyD88 BLA)
CC(C)c1ccc(-n2c(-c3ccccc3)c[n+]3c2CCc2ccccc2-3)cc1	none (no result: NTR1 agonist, Bfl-1 A1 inh)
Cc1ccc(OCC(=O)NNc2c3ccccc3nc3ccccc23)cc1	NTR1 agonist 47 | NTR1 ag conf inactive
COc1cc(C(=O)Oc2cccc(Nc3ncnc4ccccc34)c2)cc(OC)c1OC	NTR1 agonist 44 | NTR1 ag conf inactive
O=C(c1ccc2c(c1)OCO2)N1CCN=C1SCc1cccnc1	none
CCCOc1ccc(C(=O)c2ccccc2C(=O)OC2CCOC2=O)cc1OCCC (stereo not given)	NTR1 agonist 44 (no result: TLR4-MyD88 BLA) | NTR1 ag conf 46
